The list is not random: actives were taken first. Their share in the collection is about 3.2%.
BRCA1 expr up: increases BRCA1 expression; AID 624202; hit rate 1.1% among 380,000; MCF7-BRCA1-FFLuc reporter, luminescence, 48 h; response scale: scaled: vehicle 0%, 10 µM genistein 100%; Potency, µM (highest dose often 46.1 µM), for inactives: at the top dose activation, most hits filed as activators; also: potency is read from the fitted curve at half-maximal effect; nearly all actives have a fitted effect of over 80% in size
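MCF7 cells carrying a BRCA1-firefly luciferase reporter (2000 cells/well, phenol-red free MEM) were attached for 2 h at 37 °C, then given compounds for 48 h. Luminescence was read 15 min after luciferase reagent; activity normalized to genistein (10 microM) and DMSO.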
Nrf2 block: inhibitors of Nrf2 signaling | A549 ARE-Fluc reporter, luciferase luminescence, 18-24 h | Potency, µM (series often up to 46 µM), for the others: at the highest dose activity change, negative = inhibition, most hits filed as inhibitors | hit rate 2.1% among 360,000 | AID 504444; also: potency is read from the fitted curve at half-maximal effect; % is scaled to controls: 0 for no effect and ±100 for the full control effect; nearly all actives have a fitted effect of over 60% in size
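Quantitative HTS in A549 cells stably bearing an antioxidant response element-firefly luciferase construct. Inhibition of Nrf2-driven transcription was scored by luminescence after 18-24 h of compound exposure at 37 °C.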
Nrf2 activator: activators of Nrf2 (ARE) signaling. AREc32 ARE-luciferase reporter (MCF7-derived line), luminescence, 24 h. Potency, µM (highest dose often 46.1 µM), for inactives: top-dose activation, usual class: activators. hit rate 0.31% among 410,000; also: potency is read from the fitted curve at half-maximal effect; % of control where 0% means no effect; nearly all actives have a fitted effect of over 65% in size
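ARE-driven firefly luciferase activity in AREc32 cells measured after a 24 hr compound exposure at 37 deg C, using Steady-Glo reagent and a 30 min room-temperature hold.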
A549 tox-1: A549 cytotoxicity, counter-screen for Nrf2 inhibitors. A549 ARE-Fluc cells, CellTiter-Fluor viability, 18-24 h. Potency, µM (titrated, usually from 46 µM), for inactives: at the top dose activity change, negative = cytotoxicity, most hits filed as inhibitors. hit rate 0.16% among 390,000. AID 504648; also: potency is read from the fitted curve at half-maximal effect; % is scaled to controls: 0 for no effect and ±100 for the full control effect
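A549 ARE-Fluc cells in 5% FBS OPTI-MEM, 5000 cells/well, rested 2 h then exposed to compounds in concentration-response for 18-24 h at 37 °C. Viability by CellTiter-Fluor fluorescence (Ex 405/Em 525) after 30 min; luciferase luminescence (BugLite, 15 min, RT) read afterwards.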
p53 reactivator: restores transcriptional activity of mutant p53; H1299 p53-A138V BP100-luciferase reporter, luminescence, 24 h; Potency, µM (highest dose often 92.2 µM), for the others: at the top dose activity change, positive = activation, usual class: activators; hit rate 0.063% among 320,000; also: potency is read from the fitted curve at half-maximal effect; % of control where 0% means no effect; nearly all actives have a fitted effect of over 45% in size
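p53-null H1299 cells stably carrying temperature-sensitive p53-A138V and a BP100-luciferase reporter were pinned with compounds (4-point, 1:5 series) and held 24 hrs at 37 deg C. Luminescence was read 10 min after detection reagent.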
IL2 activator: IL-2 activation; IL-2 activation reporter assay, cell-based qHTS; stimulated with anti-CD3/CD4/CD28 beads; in transgenic mouse T cells; activation, % (series mostly up to about 46 µM); hit rate 0.065% among 360,000; AID 652025; in the data active = activation above about 50%; inconclusive = mostly about 30% to 49%; also: 0% is about no effect
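EGFP and DsRed fluorescence is measured by plate cytometry in unstimulated transgenic mouse T cells exposed to compound for 60 minutes, then stimulated 18 hours at 37 degrees C with anti-CD3/anti-CD4 beads plus anti-CD28.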
FLuc counter 3: blocks purified firefly luciferase in Nrf2 counterscreen; shares compounds with Nrf2 block; purified firefly luciferase, luminescence inhibition; Potency, µM (highest dose often 57.5 µM), inactives show at the top dose activity change, negative = inhibition, hits mostly inhibitors; hit rate 4% among 1,400; also: potency is read from the fitted curve at half-maximal effect; % is scaled to controls: 0 for no effect and ±100 for the full control effect; nearly all actives have a fitted effect of over 65% in size
Target sequence (P08659 whole entry, looked up): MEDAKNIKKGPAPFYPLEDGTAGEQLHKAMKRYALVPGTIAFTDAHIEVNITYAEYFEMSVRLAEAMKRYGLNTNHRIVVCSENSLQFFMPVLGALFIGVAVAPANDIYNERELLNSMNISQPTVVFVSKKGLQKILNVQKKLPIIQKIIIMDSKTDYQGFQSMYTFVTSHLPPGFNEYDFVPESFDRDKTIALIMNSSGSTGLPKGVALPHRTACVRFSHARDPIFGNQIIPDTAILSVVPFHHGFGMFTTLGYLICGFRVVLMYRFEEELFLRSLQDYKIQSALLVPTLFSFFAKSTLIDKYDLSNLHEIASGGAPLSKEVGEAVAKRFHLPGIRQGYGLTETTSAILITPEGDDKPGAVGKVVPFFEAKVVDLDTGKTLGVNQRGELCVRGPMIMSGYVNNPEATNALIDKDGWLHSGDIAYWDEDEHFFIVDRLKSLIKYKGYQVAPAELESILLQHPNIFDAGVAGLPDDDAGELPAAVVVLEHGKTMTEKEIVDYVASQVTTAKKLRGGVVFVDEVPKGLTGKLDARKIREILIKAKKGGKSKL
A549 tox-2: toxic to A549 ARE-Fluc cells in Nrf2 counterscreen. shares compounds with Nrf2 block. A549 ARE-Fluc cells, cytotoxicity counterscreen. Potency, µM (doses to about 46.1 µM), for inactives: at the top dose activity change, negative = cytotoxicity, hits mostly inhibitors. hit rate 2% among 1,400;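 also: potency is read from the fitted curve at half-maximal effect; cells exposed to compounds for 18 to 24 hours; % is scaled to controls: 0 for no effect and ±100 for the full control effect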
Nrf2 ARE inh: confirmation of Nrf2 inhibitors in A549 ARE reporter cells. shares compounds with Nrf2 block. AID 720524. hit rate 74% among 1,400. Potency, µM (series often up to 46.1 µM), for inactives: at the highest dose activity change, negative = inhibition, hits mostly inhibitors. A549 ARE-firefly luciferase reporter, luminescence; also: potency is read from the fitted curve at half-maximal effect; % is scaled to controls: 0 for no effect and ±100 for the full control effect; nearly all actives have a fitted effect of over 65% in size
* hit, by the source's call; ? = inconclusive; nt = no result given; [ ] = another dose, or the depositor's remark. Unless noted, calls follow the shape of the dose curve; as a rule, active = well fitted curve in the direction sought with a large enough effect; inconclusive = small, poorly fitted or top-dose-only effect, or another doubt; inactive = no such curve, though single readings can be large; an effect the other way counts as inactive or inconclusive.

SMILES | BRCA1 expr up | Nrf2 block | Nrf2 activator | A549 tox-1 | p53 reactivator | IL2 activator | FLuc counter 3 | A549 tox-2 | Nrf2 ARE inh
COc1ccc(CNc2cc(C)nc3ncnn23)c(OC)c1 | -92% | 1.6µM* | 3% | -23% | -2% | 6 | 2% | -9% | ?
O=S(=O)(c1ccccc1)N1CCC(O)(CSc2ccc(F)cc2)CC1 | -13% | 4.1µM* | 0% | ? | -1% | 1 | 0% | -7% | 6.5µM*
COc1cc(NC(=O)c2cc(Cl)ccc2Cl)ccc1NC(=O)c1cc2ccccc2o1 | nt | ? | 5% | -1% | nt | nt | nt | nt | nt
COc1ccc(-c2cc3ccc(O)cc3oc2=O)cc1 | ? | 16% | 3% | 1% | ? | 2 | nt | nt | nt
Cc1cc(NC(=O)Nc2ccc(F)cc2)no1 | 40% | -1% | 1% | -10% | 6% | 1 | nt | nt | nt
COc1ccc2c(c1)cc1c(=O)n(CC(=O)NC(C)C)nc(C)n12 | nt | 5% | -1% | 10% | nt | nt | nt | nt | nt
CC[Si](CC)(CC)O[C@H]([C@@H](C)COCOC)[C@@H](C)COCc1ccc(OC)cc1 | nt | 15% | nt | 2% | nt | nt | nt | nt | nt
Cc1cccc(C)c1NC(=O)CN(C)C(=O)c1cccc(S(=O)(=O)N2CCN(c3ccc(F)cc3)CC2)c1 | -61% | 5.2µM* | 0% | ? | -2% | -5 | 5% | -17% | 9.2µM*
Cc1ccc(S(=O)(=O)N2CCC(n3c(C)nc4cccnc43)CC2)c(C)c1 | nt | 9.2µM* | 5% | -11% | nt | nt | -2% | -9% | nt
Cn1ncc([N+](=O)[O-])c1C(=O)Nc1ccc(-c2nc3ccccc3[nH]2)cc1 | ? | -15% | 2% | -7% | ? | -3 | nt | nt | nt
O=C(NNC(=O)c1cccc(S(=O)(=O)N2CCc3ccccc32)c1)c1ccccc1 | -44% | 8.2µM* | 5% | -28% | -2% | -5 | -19% | -2% | 5.2µM*
Cc1ccc(-n2ncc3c2CCCC3NC(=O)c2ocnc2C)cc1C (centres undefined) | -37% | 2.3µM* | 0% | -17% | -3% | -5 | 0% | -2% | 3.3µM*
C[C@H]1CN([C@@H](C)CO)C(=O)c2cccc(NS(=O)(=O)c3ccc(F)cc3)c2O[C@H]1CN(C)Cc1ccc(Cl)c(Cl)c1 | 0% | 5.2µM* | -5% | -15% | 3% | -3 | 3% | ? | 18µM*
O=C(CNC(=O)C1CCCCC1)OC(C(=O)Nc1cc(C(F)(F)F)ccc1Cl)c1ccccc1 (centres undefined) | nt | -11% | nt | 4% | nt | nt | nt | nt | nt
O=C(NC1CCCCCC1)C(=S)N1CCOCC1 | 10% | 2% | 0% | -4% | -3% | 0 | nt | nt | nt
Cc1cc(C(=O)NC2CCCc3c2cnn3-c2cccc(C)c2C)n(C)n1 (centres undefined) | -32% | 0.21µM* | 0% | -21% | 1% | -3 | -1% | ? | 0.021µM*
CC(=O)c1ccc(OCCCC(=O)Nc2ccc(Cl)c(S(=O)(=O)N3CCOCC3)c2)cc1 | -22% | 5.2µM* | 4% | -15% | nt | -1 | -13% | -2% | 7.3µM*
Cc1ccc(CCNc2ncnc(Cl)c2N)cc1 | ? | 3.7µM* | 2% | ? | nt | -1 | ? | -3% | ?
N#C/C(=C\c1c(N(Cc2ccccc2)Cc2ccccc2)nc2ccccn2c1=O)C(N)=O | -7% | -8% | 1% | -20% | -28% | 0 | nt | nt | nt
CC12C=CC(=O)C=C1CCC1C2C(O)CC2(C)C1CCC2(O)C(=O)CO (centres undefined) | -6% | 0.058µM* | -1% | -1% | nt | 0 | 4% | -3% | 0.1µM*
O=C(Cc1ccccc1)Nc1nnc(-c2cccc([N+](=O)[O-])c2)s1 | 17% | 14% | 2% | 1% | 9% | -3 | nt | nt | nt
CC1CC=CC2C1C(=O)N(Cc1ccccc1)C2c1ccc(F)c(Br)c1 (centres undefined) | nt | ? | nt | -19% | nt | nt | nt | nt | nt
COc1cc(OC)c(/C=C/c2ccc3ccccc3n2)c(OC)c1 | nt | nt | nt | nt | nt | nt | -24% | ? | 6.5µM*
N#CCc1ccc(NC(=O)c2ccc(CN3CCc4ccccc4C3)cc2)cc1 | -13% | 5.2µM* | 4% | 0% | nt | -1 | -15% | 7% | ?
O=C(Nc1ccc2oc(-c3cccnc3)nc2c1)c1ccc(-c2cccc(OC(F)(F)F)c2)o1 | nt | 1.5µM* | 4% | -3% | nt | nt | -24% | -9% | 1.8µM*
Cc1oc(-c2ccccc2F)nc1CSCC(=O)N1CCN(c2ccccc2)CC1 | nt | 7.3µM* | 0% | -22% | nt | nt | 2% | -8% | 12µM*
COc1ccc(NS(=O)(=O)c2cc(NC(=O)CCSc3ccccc3)ccc2OC)cc1 | -16% | ? | 2% | -7% | 11% | 1 | nt | nt | nt
Brc1ccc2nc(SCCOc3ccccc3)[nH]c2c1 | 32% | -3% | 0% | -1% | nt | nt | nt | nt | nt

Compound activity: PubChem, National Center for Advancing Translational Sciences (NCATS)
